High-throughput results (PubChem)
This is a sample that favours compounds with a hit; in the whole collection about 12% have one here.
HCV inh: HCV inhibition; Huh7.5.1 HCVcc-Cre infection, luciferase reporter, 44 h; Potency, µM (series often up to 41.8 µM), without a hit: top-dose activity change, negative = inhibition, usual class: inhibitors; hit rate 3.4% among 340,000; AID 651820; note: % is set by controls: 0 for no effect and ±100 for the full control effect
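Reporter virus HCVcc-Cre (~0.5 moi) infects cells exposed to compound; seeding density 1,000 cells/well with 4 h settling beforehand. Luminescence, 15 sec read, taken 44 h post-infection following a 15 min RT substrate incubation.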
Pf growth 96h: P. falciparum growth inhibition at 96 hour, primary screen for plastid delayed-death inhibitors; P. falciparum luciferase reporter growth, 96 h; Potency, µM (series often up to 28.7 µM), for inactives: at the top dose activity change, negative = inhibition, actives largely listed as inhibitors; hit rate 6.9% among 320,000; note: % is set by controls: 0 for no effect and ±100 for the full control effect
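Plates of compound plus infected erythrocytes (2% hematocrit, 0.05% parasitemia final) incubate 96 hours, 37 C, 5% CO2. Detection reagent added; reduced luminescence from the parasites' luciferase reporter flags inhibition.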
SARS PLpro yeast: blocks SARS-CoV papain-like protease in a yeast assay | hit rate 0.19% among 330,000 | S. cerevisiae expressing SARS-CoV PLpro, growth rescue | Potency, µM (doses to about 32.9 µM), for inactives: top-dose activity, positive = growth rescue, usual class: activators; calls by dose curve; note: 0% is about no effect; nearly all actives have a fitted effect of over 55% in size
NS1 function inh: inhibitors of influenza NS1 protein function. Potency, µM (highest dose often 46.1 µM), for the others: top-dose activity, positive = more growth. hit rate 0.4% among 270,000. AID 2326; calls by dose curve; note: actives are rising curves; nearly all actives have a fitted effect of over 50% in size
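S. cerevisiae expressing influenza A NS1, grown in glucose, washed, then diluted 1:100 into pH 6.0 -URA galactose medium with 23 nl compound. Growth recovery read as OD600; NS1-free strain serves as control.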
Pf growth 48h: P. falciparum growth inhibition at 48 hours (one generation); P. falciparum luciferase growth in erythrocytes, 48 h; Potency, µM (top dose mostly 28.7 µM), for inactives: at the highest dose activity change, negative = inhibition, usual class: inhibitors; hit rate 5.9% among 310,000; note: % is set by controls: 0 for no effect and ±100 for the full control effect
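In quantitative HTS format, infected erythrocytes bearing luciferase-reporter parasites were treated for a single generation at 37 C. Luminescence after adding detection reagent served as the growth measure.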
AMA1 RON2 block: inhibitors of Plasmodium falciparum AMA1-RON2 interaction. Potency, µM (doses to about 58.2 µM), without a hit: at the top dose activity change, negative = inhibition, actives largely listed as inhibitors. hit rate 0.2% among 360,000. AID 720542. AlphaScreen AMA1-biotinylated RON2 peptide binding;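 note: 0% = vehicle wells and -100% = peptide control; nearly all actives have a fitted effect of over 45% in size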
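AMA1 (3D7) with his tag at 25 nM final met compounds first, then biotinylated RON2 peptide at 25 nM; detection used donor plus acceptor beads, 10 µg/mL apiece, read by AlphaScreen after 30 min at room temperature.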
* = called active by the depositor; ? = inconclusive; . = no result given; [ ] = remark or other dose. Unless noted, calls come from the whole dose curve; as a rule, active = well fitted curve in the direction sought with a large enough effect; inconclusive = small, poorly fitted or top-dose-only effect, or another doubt; inactive = no such curve, though single readings can be large; an effect the other way counts as inactive or inconclusive. Potency is the fitted concentration of half-maximal effect.

SMILES	HCV inh	Pf growth 96h	SARS PLpro yeast	NS1 function inh	Pf growth 48h	AMA1 RON2 block
Cc1c(C(=O)N/N=C/c2ccccn2)nnn1-c1nonc1N	-14%	?	1%	1%	28%	141%
CC/C(=N/NC(=O)c1ccc2c(c1)OCO2)c1ccccc1O	3.2µM*	.	.	.	.	30%
Cn1c(=O)c2c(nc(CN3CCc4ccccc4C3)n2Cc2ccc(F)cc2)n(C)c1=O	?	.	.	-31%	.	3%
CC(C)c1cccc(C(C)C)c1OCCn1ccnc1	-9%	-26%	-3%	-14%	13µM*	-9%
CC(=O)N1c2ccc(S(=O)(=O)NCC3CCC(C(=O)N4CC(C)CC(C)C4)CC3)cc2CC1C (centres undefined)	14µM*	?	?	1%	?	-5%
Cc1ccc2cc(CN(Cc3cccs3)Cc3nnnn3C(C)(C)C)c3nnnn3c2c1	5%	8%[5.75 µM]	-3%	-4%	-20%	.
CCOC(=O)c1ccc(NC(=O)c2cc3c(s2)CCC3)cc1	7.9µM*	-19%	0%	-4%	?	1%
Cc1cc2cc3c(cc2nc1SCC(=O)N1c2ccccc2CC1C)OCO3 (centres undefined)	4µM*	?	-24%	25%	?	-7%
NC(=O)c1sc2cc(C(F)(F)F)cnc2c1-c1ccccc1	0%	8.3µM*	0%	-4%	?	?
O=C(NCc1ccc(F)cc1)C1CCCN(C(=O)NCc2ccccc2)C1 (centres undefined)	-8%	?	1%	15%	5%	8%
Cc1ccc(Oc2c(C)nc(-c3ccccc3)[nH]c2=O)cc1	-25%	1.7µM*	1%	-2%	1µM*	-4%
c1ccc(-c2nnc(-c3c[nH]c4ccccc34)nc2-c2ccccc2)cc1	-15%	.	-30%	27%	?	-8%
Cc1cc(O)c(C(C)C)cc1NC(=O)Nc1ccc([N+](=O)[O-])cc1	?	.	.	.	.	-4%
CC1C/C(=C/c2ccncc2)C(=O)/C(=C/c2ccncc2)C1 (centres undefined)	?	-22%	-31%	.	?	-3%
COc1cc2c(cc1OC)C(c1ccccc1)CN(C)CC2 (centres undefined)	.	15µM*	.	-2%	?	.
Cc1occc1C(=O)N=Nc1c(O)[nH]c2ccc(Br)cc12	4%	4.1µM*	-25%	0%	139%	.
COc1ccc(S(=O)(=O)N(C)C[C@H]2Oc3c(NC(=O)c4ccncc4)cccc3C(=O)N([C@H](C)CO)C[C@@H]2C)cc1	7%	.	7%	.	.	0%
CC(C)(N=NC(C)(C)C(=N)N)C(=N)N	.	.	.	4%	.	.
CN(C)c1ccc(-n2cccc2/C=C/[N+](=O)[O-])cc1	10µM*	1%	-15%	.	?	7.1µM*
O=C(Nc1ccc([N+](=O)[O-])cc1)N1CCCCC1	18%	8.3µM*	-1%	-3%	23%	8%
CC(C)NC(=O)C1CCN(S(=O)(=O)c2ccc(N3CCCC3=O)cc2)CC1	0%	?	13%	5%	-2%	9%
Cc1ccc(OCCOc2ccc(Cl)cc2Cl)c([N+](=O)[O-])n1	?	72%	-5%	-5%	62%	0%
CCC(CC)N1CCN(S(=O)(=O)c2ccc(OC)cc2)CC1	1%	?	5%	16%	0%	?
COCCNC(=O)C(C#N)c1nc2ccccc2nc1N1CCCCCC1 (centres undefined)	-27%	32%	-6%	-32%	?	-4%
Cc1ccc(C(NC(=O)c2ccccc2)C(Cl)Cl)cc1 (centres undefined)	?	4.1µM*	-14%	-11%	?	-3%
SMILES	HCV inh	Pf growth 96h	SARS PLpro yeast	NS1 function inh	Pf growth 48h	AMA1 RON2 block
CCS(=O)(=O)Nc1c(C(=O)O)[nH]c2ccccc12	0%	12µM*	-2%	-8%	-5%	-17%
CCOC(=O)c1ccc(NC(=O)c2nc[nH]c2C(=O)NC2CCN(C(=O)OC(C)(C)C)CC2)cc1	25%	?	9%	-5%	10µM*	133%
O=c1c2ccccc2nc(/C=C\c2ccccc2[N+](=O)[O-])n1-c1ccccc1O	-14%	?	0%	8%	6.6µM*	-1%
O=C(Nn1c(SCc2ccc(F)cc2)nc2ccsc2c1=O)c1ccccc1	7%	13µM*	-37%	21%	39%	0%
COc1ccc(Cc2nnc(N/N=C/c3ccc(O)cc3)[nH]c2=O)cc1OC	0.89µM*	13µM*	?	-32%	9.3µM*	?
CCOC(=O)C1NN=C(C(=O)c2ccc(C)cc2)C1c1ccc(C)cc1 (centres undefined)	4%	10µM*	-13%	-76%	?	-15%
O=C(Nc1ccc([N+](=O)[O-])cc1)Nc1ccc([N+](=O)[O-])cc1	.	2.4µM*	.	.	2.7µM*	.
CCC(C)(C)n1nnnc1C(c1cc2ccc(OC)cc2[nH]c1=O)N1CCc2ccccc2C1 (centres undefined)	?	.	1%	13%	?	-7%
CNS(=O)(=O)c1cnccc1N1CCN(c2cccc(C(F)(F)F)c2)CC1	0%	15µM*	-2%	-1%	?	9%
COc1ccc(Nc2nc(NCCCN3CCOCC3)nc(N)c2[N+](=O)[O-])cc1	-16%	?	-1%	-1%	?	-8%
Cc1ccc(S(=O)(=O)N2CCC(C(=O)Nc3ccccc3N3CCCC3)CC2)c(C)c1	?	?	6%	.	9.3µM*	-22%
CN(C)CCCCCCN(C)C	.	-8%	.	.	3%	.
CN(C)C1=NP(N(C)C)(N(C)C)=NC(c2ccccc2)=N1	7%	1.7µM*	7%	8%	0%	28%
CC(=O)N1CCN(c2ccc(OC[C@H]3CO[C@](Cn4ccnc4)(c4ccc(Cl)cc4Cl)O3)cc2)CC1	?	4.7µM*	-16%	-63%	5.9µM*	-7%
Cc1ccc(-c2c[n+](CC(=O)c3cccs3)c3n2CCC3)cc1	-9%	4.1µM*	-1%	9%	2.3µM*	?
